Cruzain Triton: blocks cruzain activity in presence of Triton detergent; Potency, µM, inactives show max response, negative = inhibition, actives largely listed as inhibitors; purified cruzain, Z-FR-AMC fluorescence, 0.01% Triton; AID 1478; actives 0.43% (n = 200,000); P25779;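 also: plate controls were neutral wells for no effect and buffer without enzyme for full effect; nearly all actives have a fitted effect of over 40% in size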
Target sequence (P25779 123-467 limits assumed): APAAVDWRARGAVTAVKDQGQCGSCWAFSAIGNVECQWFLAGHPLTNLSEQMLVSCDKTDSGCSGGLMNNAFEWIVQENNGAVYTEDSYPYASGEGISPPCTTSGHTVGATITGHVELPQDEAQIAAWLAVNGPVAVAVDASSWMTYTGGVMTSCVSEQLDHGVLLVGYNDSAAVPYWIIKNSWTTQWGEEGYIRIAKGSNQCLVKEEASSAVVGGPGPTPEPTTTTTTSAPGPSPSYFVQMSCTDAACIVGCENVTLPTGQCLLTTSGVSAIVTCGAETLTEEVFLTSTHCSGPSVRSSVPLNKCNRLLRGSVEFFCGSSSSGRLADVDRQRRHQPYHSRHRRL
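Purified cruzain (1.5 nM final) was preincubated with compounds for 15 min at room temperature in 100 mM sodium acetate pH 5.5, 5 mM DTT, 0.01% Triton X-100. Reaction started with 2 uM Z-FR-AMC; AMC fluorescence change over 60 s gave activity.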
Cruzain noTriton: cruzain (T. cruzi) inhibition without detergent. P25779. purified cruzain, Z-FR-AMC fluorescence, no detergent. Potency, µM, for the others: max response, negative = inhibition, hits mostly inhibitors. actives 2.3% (n = 200,000). AID 1476;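 also: plate controls were enzyme without inhibitor for no effect and buffer without enzyme for full effect; nearly all actives have a fitted effect of over 40% in size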
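Detergent-free condition (0.00005% Triton X-100) in acetate buffer pH 5.5 with DTT. 1.5 nM enzyme and compound were pre-mixed 15 min, then 2 uM Z-FR-AMC substrate added; reaction progress from fluorescence change between first and third reads (60 s).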
The depositor's hits bear a star; ? = inconclusive; ! = not active in a repeat. The list is not random: actives were taken first. Their share in the collection is about 2.4%. Calls follow the shape of the dose curve; as a rule, active = well fitted curve in the direction sought with a large enough effect; inconclusive = small, poorly fitted or top-dose-only effect, or another doubt; inactive = no such curve, though single readings can be large; an effect the other way counts as inactive or inconclusive. Potency is read from the fitted curve at half-maximal effect.

SMILES	Cruzain Triton	Cruzain noTriton
Cc1cc(Nc2cccc(C(F)(F)F)c2)n2nc(C)nc2n1	-1%	-4%
COc1cc2nc(Nc3cccc(C)c3)nc(N)c2cc1OC	?	3%
N#Cc1cccc(-c2nc(NCc3cccs3)c3ccccc3n2)c1	-3%	26%
Cc1ccc(CNS(=O)(=O)c2ccc3[nH]c4c(c3c2)CCCCC4)cc1	-20%	-11%
CCc1ccc(CNC(=O)c2c3c(nc4ccccc24)C(=O)N(C2CCCCC2)C3)cc1	-9%	?
O=C(C1COc2ccccc2O1)N(Cc1cccnc1)c1nc2ccc(F)cc2s1 (configuration not stated)	-7%	24%
Cc1ccc(NC(=O)c2ccc(OC(=O)COc3ccc(Cl)cc3C)cc2)cc1	7%	13µM*
Cc1cccc(NC(=O)c2cc(S(=O)(=O)N3CCN(c4ccccc4F)CC3)ccc2F)c1C	1%	-2%
CC1CCN(CC(=O)Nc2sc3c(c2C#N)CCC3)CC1	-8%	9%
COc1ccc(-c2csc(N3CCC(c4ccccc4)C3)n2)cc1 (configuration not stated)	2%	-6%
COc1ccc(NC(=O)N2CC3(CCN(C(=O)c4c(C)noc4C)CC3)C2)cc1	-2%	-3%
CC(=O)Nc1ccc(S(=O)(=O)N(C)c2ccccc2)cc1	3%	-7%
Cc1cccc(Nc2nnc(SCC(=O)NC3CCCc4ccccc43)s2)c1 (configuration not stated)	-9%	-5%
O=C(O)c1ccc(S(=O)(=O)c2ccccc2)cc1	2%	-5%
COc1cc(NC(=O)N2CCc3c(sc4c3CCCC4)C2c2ccccc2)cc(OC)c1OC (configuration not stated)	-3%	?
CCOc1ccc(/C=C/C(=O)Nc2ccc3nc(N(CC)CC)cc(C)c3c2)cc1OC	-17%	-7%
CCOc1ccc(CNC(=O)CCCn2nc(C)c3sc4ccccc4c3c2=O)cc1	-7%	20µM*
CC(C)NC(=O)N1CC2(CCN(C(=O)c3ccco3)CC2)C1	-1%	0%
Cc1ccc(C)c(N2CCN(S(=O)(=O)c3ccc4[nH]c(=O)c(=O)[nH]c4c3)CC2)c1	-2%	19%
COc1ccc(C2CC(c3ccccc3OC(C)=O)=NN2C(=O)/C=C/c2ccccc2)cc1 (configuration not stated)	-6%	-20%
COc1ccc(C2c3c(ccc4ccccc34)Oc3ncn4nc(Cc5ccc(OC)c(OC)c5)nc4c32)cc1 (configuration not stated)	-1%	3%
CN(C(=O)COC(=O)CNC(=O)c1sc2ccccc2c1Cl)c1ccccc1	8.9µM*	7.9µM*
COc1ccccc1C(=O)Nc1cc2c(cc1N1CCCCC1)n(C)c(=O)n2C	-5%	-2%
N#Cc1c(OCC(=O)c2ccccc2)nc2c(c1-c1ccco1)CCc1ccccc1-2	14µM*	7.9µM*
CCC1CCCCN1C(=O)c1ccc2c(c1)N(Cc1cccc(Cl)c1)C(=O)c1ccccc1S2(=O)=O (configuration not stated)	-4%	-8%
SMILES	Cruzain Triton	Cruzain noTriton
CCc1ccc(OCc2nnc(NC(=O)c3cccs3)s2)cc1	2%	13µM*
CC1=CN2C(=N)/C(=C/c3ccco3)C(=O)N=C2S1	-8%	-9%
O=C(Cn1cnc2cc([N+](=O)[O-])ccc2c1=O)Nc1ccc2c(c1)CCC2	0%	16µM*
O=C(Nc1nc2ccc(SC(F)F)cc2s1)c1ccc2c(c1)S(=O)(=O)c1ccccc1C2=O	-5%	5µM*
CC(C)n1cc(/C=C2/NC(=O)N(c3cccc(Cl)c3)C2=O)c2ccccc21	0%	16µM*
Cc1ccc(-c2c(C(=O)N3CCN(c4cccc(C)c4)C(C)C3)oc(=O)c3ccccc23)cc1 (configuration not stated)	-7%	-24%
COc1ccc(Cn2ccc3nc(C)c(C(=O)Nc4cc(OC)c(OC)c(OC)c4)cc3c2=O)cc1	1%	?
COc1ccc(/C=C/c2nc(C#N)c(NC3CCCCC3)o2)cc1OC	-8%	?
CCCCc1ccc(C2C(C#N)=C(N)SC(N)=C2C#N)s1	?	32µM*
Nc1ccncc1	3.2µM*!	3.5µM*!
O=c1c(CCc2ccccc2)nc2cncnc2n1-c1ccccc1	-9%	-2%
C[C@H]1C[C@@H]2[C@@H]([C@@H](O)C[C@@]3(C)[C@H]2CC[C@]3(O)C(=O)CO)[C@@]2(C)C=CC(=O)C=C12	-4%	-10%
COc1cc(-c2c(C#N)c(N)nc(SCc3ccncc3)c2C#N)cc(OC)c1OC	-1%	0%
CCOc1ccc(Nc2oc(-c3ccc(COc4ccccc4C)o3)nc2C#N)cc1	-3%	?
COc1ccc(Nc2nnc(SCc3cc([N+](=O)[O-])cc4c3OCOC4)s2)cc1	0%	20µM*
CC(=O)c1ccc(NC(=O)COC(=O)CCC(=O)c2cccs2)cc1	-1%	-1%
COc1ccc(N2CCN(Cc3cc(=O)oc4cc(-c5ccccc5)c(O)cc34)CC2)cc1	0%	?
COc1ccccc1C(=O)NC(=Nc1nc2ccccc2o1)NC(=O)c1ccccc1OC	4%	?
COc1cccc(-n2cc(C(=O)NCCc3ccc(C)cc3)c3ccccc3c2=O)c1	0%	20%
Cc1ccc(C(=O)NCC(=O)OCC(=O)Nc2cc(C)c(C)cc2[N+](=O)[O-])cc1	8.9µM*	10µM*
Cc1cccc2cc(COC(=O)C3CCCO3)c(=O)[nH]c12 (configuration not stated)	-1%	1.6µM*
CCCCCCn1c(O)c(/C=C2\C=NN=C2c2ccccc2)sc1=S	2%	16µM*
COc1ccc(Cl)cc1NC(=O)Nc1ccc(Br)cn1	0%	13µM*
Cc1ccc(NS(=O)(=O)c2ccc3c(c2)C(=O)c2ccccc2C3=O)c(C)c1	-4%	-1%
O=c1c(/C=N/Nc2ccccc2)c(Sc2nnnn2-c2ccccc2)nc2ccccn12	-6%	16µM*
SMILES	Cruzain Triton	Cruzain noTriton
Cc1ccc(S(=O)(=O)Oc2ccc(/C=C(/NC(=O)c3ccccc3)C(=O)Nc3ccccc3)cc2)cc1	2%	13µM*
COc1cccc(-n2c(SCC(=O)c3ccccc3)nc3c([nH]c4ccccc43)c2=O)c1	3%	2%
Cc1cc(C)cc(-n2ccn(CC(=O)Nc3cc(C)ccc3C)c(=O)c2=O)c1	-8%	3%
CC(C)(C)NC[C@@H](O)COc1nsnc1N1CCOCC1	4%	-2%
CCc1cccc(NC(=O)CN2CCCN(Cc3cccc(C)c3)S2(=O)=O)c1	-5%	8%
Cc1cccc(N2CCN(C(=O)C3CCN(S(=O)(=O)c4cccs4)CC3)CC2)c1C	-3%	-11%
Cc1cccc(C(=O)N2CCc3cc(-c4nc(NC(=O)Cn5nnc6ccccc6c5=O)sc4C)ccc32)c1	-4%	10µM*
O=S(=O)(c1ccc2nc(Nc3ccc(F)cc3)ccc2c1)N1CCCC1	1%	-4%
CCOc1ccc(NC(=O)CSC2=Nc3ccccc3C3=NC(CCC(=O)NCc4ccccc4)C(=O)N23)cc1 (configuration not stated)	0%	3%
CCc1ccc(NC(=O)CCn2c(=O)oc3ccccc32)cc1	-1%	1.3µM*
CC1CCN(C(=O)CN2CCSc3ccc(S(=O)(=O)N(C)C)cc32)CC1	-3%	8%
Cc1nc(NCCO)c2nc(-c3ccccc3)n(CC3CCN(C)CC3)c2n1	2%	-4%
CCOC(=O)c1cnn(-c2nc(SC)nc3sc4c(c23)CCC4)c1N	1%	7.9µM*
COC(=O)c1sc2cccc(F)c2c1S(=O)(=O)N1CCN(c2ccc(C)cc2C)CC1	-6%	?
O=S(=O)(c1ccc(Cl)cc1)n1ccc(-c2cccc(OCc3c(F)cccc3Cl)c2)n1	4%	20µM*
Cc1cc2cc3c(cc2nc1SCC(=O)Nc1nc(C)c(C)s1)OCO3	5%	32µM*
Cc1cc(S(=O)(=O)n2ccnc2C(C)C)cc([N+](=O)[O-])c1C	0%	-2%
CC1CCc2sc(NC(=S)NC(=O)c3ccccc3)c(C#N)c2C1 (configuration not stated)	-6%	25µM*

Assay outcomes: PubChem BioAssay, National Center for Advancing Translational Sciences (NCATS)
